# Source: PMC11006913
# Positions count from the first letter of the chain named.
# Legend:
# Test in all cases: PBM; 200 nM protein, PBS
# Conditions in all cases: dsDNA, one strand shown
# ALX4 [1] = target: ALX4 (Homo sapiens, UniProt Q9H161 200-286)
# ALX4 [2] = target: ALX4 (Homo sapiens, UniProt Q9H161 200-286, Q225E)
# ALX1 [3] = target: ALX1 (Homo sapiens, UniProt Q15699 118-204, L144V)
# ALX1 [4] = target: ALX1 (Homo sapiens, UniProt Q15699 118-204, L144R)
# ALX1 [5] = target: ALX1 (Homo sapiens, UniProt Q15699 118-204)
# PAX4 [6] = target: T1, PAX4 (Homo sapiens, UniProt O43316 9-242, R200K)
# T1 sequence: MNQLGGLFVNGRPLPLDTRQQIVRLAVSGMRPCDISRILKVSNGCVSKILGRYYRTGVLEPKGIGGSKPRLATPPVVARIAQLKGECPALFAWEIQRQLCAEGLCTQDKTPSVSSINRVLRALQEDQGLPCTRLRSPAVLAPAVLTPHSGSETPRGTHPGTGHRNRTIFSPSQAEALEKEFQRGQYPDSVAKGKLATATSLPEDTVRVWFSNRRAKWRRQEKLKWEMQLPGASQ
# PAX4 [7] = target: T2, PAX4 (Homo sapiens, UniProt O43316 9-242)
# T2 sequence: T1 sequence with K192R
# ALX4 (Homo sapiens, UniProt Q9H161 200-286), sequence (Q9H161 200-286): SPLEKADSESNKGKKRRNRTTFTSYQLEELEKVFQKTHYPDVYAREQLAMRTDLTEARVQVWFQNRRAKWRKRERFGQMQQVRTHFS
# ALX4 (Homo sapiens, UniProt Q9H161 200-286, Q225E), sequence (Q9H161 200-286 Q225E): as the sequence (Q9H161 200-286) above, with Q26E counted along it
# ALX1 (Homo sapiens, UniProt Q15699 118-204, L144R), sequence (Q15699 118-204 L144R): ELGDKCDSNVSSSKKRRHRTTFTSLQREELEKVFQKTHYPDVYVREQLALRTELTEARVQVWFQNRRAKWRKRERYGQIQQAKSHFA
# ALX1 (Homo sapiens, UniProt Q15699 118-204, L144V), sequence (Q15699 118-204 L144V): as the sequence (Q15699 118-204 L144R) above, with R27V counted along it
# ALX1 (Homo sapiens, UniProt Q15699 118-204), sequence (Q15699 118-204): as the sequence (Q15699 118-204 L144R) above, with R27L counted along it
sequence,measurement,setting,value
AGCAGCTC,binding signal,ALX4 [1],"8.01 upbm affinity estimate (log intensity, higher = more binding, comparable within an allelic series)"
same,binding signal,ALX4 [2],"8.09 upbm affinity estimate (log intensity, higher = more binding, comparable within an allelic series)"
CCGTAGCC,binding signal,ALX4 [1],"8.11 upbm affinity estimate (log intensity, higher = more binding, comparable within an allelic series)"
same,binding signal,ALX4 [2],"8.21 upbm affinity estimate (log intensity, higher = more binding, comparable within an allelic series)"
ATATGTAA,binding signal,ALX4 [1],"10.2 upbm affinity estimate (log intensity, higher = more binding, comparable within an allelic series)"
same,binding signal,ALX4 [2],"9.63 upbm affinity estimate (log intensity, higher = more binding, comparable within an allelic series)"
CCTCCTAC,binding signal,ALX4 [1],"7.75 upbm affinity estimate (log intensity, higher = more binding, comparable within an allelic series)"
same,binding signal,ALX4 [2],"8.06 upbm affinity estimate (log intensity, higher = more binding, comparable within an allelic series)"
AACTTACA,binding signal,ALX4 [1],"9.85 upbm affinity estimate (log intensity, higher = more binding, comparable within an allelic series)"
same,binding signal,ALX4 [2],"9.42 upbm affinity estimate (log intensity, higher = more binding, comparable within an allelic series)"
CGTAATCA,binding signal,ALX4 [1],"11.9 upbm affinity estimate (log intensity, higher = more binding, comparable within an allelic series)"
same,binding signal,ALX4 [2],"10.6 upbm affinity estimate (log intensity, higher = more binding, comparable within an allelic series)"
CGGCGGGC,binding signal,ALX4 [1],"8.42 upbm affinity estimate (log intensity, higher = more binding, comparable within an allelic series)"
same,binding signal,ALX4 [2],"8.3 upbm affinity estimate (log intensity, higher = more binding, comparable within an allelic series)"
ACTTACCG,binding signal,ALX4 [1],"9.9 upbm affinity estimate (log intensity, higher = more binding, comparable within an allelic series)"
same,binding signal,ALX4 [2],"9.28 upbm affinity estimate (log intensity, higher = more binding, comparable within an allelic series)"
TCGGCCGA,binding signal,ALX4 [1],"7.94 upbm affinity estimate (log intensity, higher = more binding, comparable within an allelic series)"
same,binding signal,ALX4 [2],"8.39 upbm affinity estimate (log intensity, higher = more binding, comparable within an allelic series)"
CGCCTTGA,binding signal,ALX4 [1],"8.09 upbm affinity estimate (log intensity, higher = more binding, comparable within an allelic series)"
same,binding signal,ALX4 [2],"8.15 upbm affinity estimate (log intensity, higher = more binding, comparable within an allelic series)"
CGACGCAG,binding signal,ALX4 [1],"7.86 upbm affinity estimate (log intensity, higher = more binding, comparable within an allelic series)"
same,binding signal,ALX4 [2],"7.87 upbm affinity estimate (log intensity, higher = more binding, comparable within an allelic series)"
GCTCAAGC,binding signal,ALX4 [1],"8.08 upbm affinity estimate (log intensity, higher = more binding, comparable within an allelic series)"
same,binding signal,ALX4 [2],"8.25 upbm affinity estimate (log intensity, higher = more binding, comparable within an allelic series)"
GAGAGGCA,binding signal,ALX4 [1],"8.02 upbm affinity estimate (log intensity, higher = more binding, comparable within an allelic series)"
same,binding signal,ALX4 [2],"8.16 upbm affinity estimate (log intensity, higher = more binding, comparable within an allelic series)"
GGTTATCA,binding signal,ALX4 [1],"9.51 upbm affinity estimate (log intensity, higher = more binding, comparable within an allelic series)"
same,binding signal,ALX4 [2],"9.1 upbm affinity estimate (log intensity, higher = more binding, comparable within an allelic series)"
ACGCGGGA,binding signal,ALX4 [1],"8.23 upbm affinity estimate (log intensity, higher = more binding, comparable within an allelic series)"
same,binding signal,ALX4 [2],"8.27 upbm affinity estimate (log intensity, higher = more binding, comparable within an allelic series)"
GGAAGCCA,binding signal,ALX4 [1],"8.23 upbm affinity estimate (log intensity, higher = more binding, comparable within an allelic series)"
same,binding signal,ALX4 [2],"8.17 upbm affinity estimate (log intensity, higher = more binding, comparable within an allelic series)"
CGTGCTCC,binding signal,ALX4 [1],"8.3 upbm affinity estimate (log intensity, higher = more binding, comparable within an allelic series)"
same,binding signal,ALX4 [2],"8.41 upbm affinity estimate (log intensity, higher = more binding, comparable within an allelic series)"
CCCGACAG,binding signal,ALX4 [1],"8.07 upbm affinity estimate (log intensity, higher = more binding, comparable within an allelic series)"
same,binding signal,ALX4 [2],"8.17 upbm affinity estimate (log intensity, higher = more binding, comparable within an allelic series)"
GAATACAA,binding signal,ALX4 [1],"9.67 upbm affinity estimate (log intensity, higher = more binding, comparable within an allelic series)"
same,binding signal,ALX4 [2],"9.34 upbm affinity estimate (log intensity, higher = more binding, comparable within an allelic series)"
GCAGCTCC,binding signal,ALX4 [1],"8.25 upbm affinity estimate (log intensity, higher = more binding, comparable within an allelic series)"
same,binding signal,ALX4 [2],"8.26 upbm affinity estimate (log intensity, higher = more binding, comparable within an allelic series)"
GCATTTGA,binding signal,ALX4 [1],"9.56 upbm affinity estimate (log intensity, higher = more binding, comparable within an allelic series)"
same,binding signal,ALX4 [2],"9.16 upbm affinity estimate (log intensity, higher = more binding, comparable within an allelic series)"
CTCTCGCC,binding signal,ALX4 [1],"7.89 upbm affinity estimate (log intensity, higher = more binding, comparable within an allelic series)"
same,binding signal,ALX4 [2],"8.06 upbm affinity estimate (log intensity, higher = more binding, comparable within an allelic series)"
AATTTTGA,binding signal,ALX4 [1],"11.1 upbm affinity estimate (log intensity, higher = more binding, comparable within an allelic series)"
same,binding signal,ALX4 [2],"10.2 upbm affinity estimate (log intensity, higher = more binding, comparable within an allelic series)"
ATTTTCTC,binding signal,ALX4 [1],"10.1 upbm affinity estimate (log intensity, higher = more binding, comparable within an allelic series)"
same,binding signal,ALX4 [2],"9.45 upbm affinity estimate (log intensity, higher = more binding, comparable within an allelic series)"
AAGCCGGC,binding signal,ALX4 [1],"7.99 upbm affinity estimate (log intensity, higher = more binding, comparable within an allelic series)"
same,binding signal,ALX4 [2],"8.26 upbm affinity estimate (log intensity, higher = more binding, comparable within an allelic series)"
TAAATTTA,binding signal,ALX4 [1],"12.2 upbm affinity estimate (log intensity, higher = more binding, comparable within an allelic series)"
same,binding signal,ALX4 [2],"11 upbm affinity estimate (log intensity, higher = more binding, comparable within an allelic series)"
ATTGGTGA,binding signal,ALX4 [1],"10.4 upbm affinity estimate (log intensity, higher = more binding, comparable within an allelic series)"
same,binding signal,ALX4 [2],"9.78 upbm affinity estimate (log intensity, higher = more binding, comparable within an allelic series)"
GGGTGACC,binding signal,ALX4 [1],"8.07 upbm affinity estimate (log intensity, higher = more binding, comparable within an allelic series)"
same,binding signal,ALX4 [2],"8.31 upbm affinity estimate (log intensity, higher = more binding, comparable within an allelic series)"
CCCTTCCA,binding signal,ALX4 [1],"8.25 upbm affinity estimate (log intensity, higher = more binding, comparable within an allelic series)"
same,binding signal,ALX4 [2],"8.35 upbm affinity estimate (log intensity, higher = more binding, comparable within an allelic series)"
GAGGGAGC,binding signal,ALX4 [1],"8.04 upbm affinity estimate (log intensity, higher = more binding, comparable within an allelic series)"
same,binding signal,ALX4 [2],"8.01 upbm affinity estimate (log intensity, higher = more binding, comparable within an allelic series)"
AATGGATA,binding signal,ALX4 [1],"10.2 upbm affinity estimate (log intensity, higher = more binding, comparable within an allelic series)"
same,binding signal,ALX4 [2],"9.39 upbm affinity estimate (log intensity, higher = more binding, comparable within an allelic series)"
GACTGGAC,binding signal,ALX4 [1],"7.98 upbm affinity estimate (log intensity, higher = more binding, comparable within an allelic series)"
same,binding signal,ALX4 [2],"8.14 upbm affinity estimate (log intensity, higher = more binding, comparable within an allelic series)"
same,binding signal,ALX1 [3],"6.55 upbm affinity estimate (log intensity, higher = more binding, comparable within an allelic series)"
same,binding signal,ALX1 [4],"6.42 upbm affinity estimate (log intensity, higher = more binding, comparable within an allelic series)"
same,binding signal,ALX1 [5],"6.44 upbm affinity estimate (log intensity, higher = more binding, comparable within an allelic series)"
CAGCGTAA,binding signal,PAX4 [6],"10.6 upbm affinity estimate (log intensity, higher = more binding, comparable within an allelic series)"
same,binding signal,PAX4 [7],"10.8 upbm affinity estimate (log intensity, higher = more binding, comparable within an allelic series)"
